Screening results (PubChem BioAssay)
In the library only some 0.33% were active in any assay of this set; here they are far more common.
Pin1 inh – inhibitors of human Pin1; Q13526; Potency, µM (top dose mostly 115 µM), hits mostly inhibitors; Pin1 FP peptide displacement, HiFluor488, 10 min; 390,000 compounds, 0.009% hits; active = well fitted inhibition curve with a large enough effect in the polarisation, with a control signal flat, not every such curve was filed as active; inconclusive = small, poorly fitted or top-dose-only effect, or effect the other way, or a change in a side signal; inactive = no such curve, though single readings can be large or run the other way; the % refers to the polarisation
Target sequence (Q13526 whole entry, looked up): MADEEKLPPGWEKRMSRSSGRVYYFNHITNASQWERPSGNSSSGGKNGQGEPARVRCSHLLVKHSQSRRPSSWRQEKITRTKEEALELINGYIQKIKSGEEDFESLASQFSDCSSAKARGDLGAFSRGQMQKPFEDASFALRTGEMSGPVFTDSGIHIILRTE
GLS inhibitor – blocks human kidney-isoform glutaminase activity | O94925 | GLS enzymatic activity, qHTS titration | Potency, µM (series often up to 45.5 µM), actives largely listed as inhibitors | 410,000 compounds, 0.21% hits | AID 624170
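Glutamate formation by hKGA was monitored fluorometrically using coupled glutamate oxidase, HRP and Amplex Red. Substrate was added as 1 mM L-glutamine solution; incubation was 30 min at RT after an initial read.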
Tb PGK inh – T. brucei PGK inhibition | P07378 | PGK/GAPDH coupled, Kinase-Glo luminescence, 60 min | Potency, µM (top dose mostly 57.5 µM), usual class: inhibitors | 380,000 compounds, 0.043% hits; also: nearly all actives have a fitted effect of over 60% in size
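Luminescent ATP detection (Kinase-Glo Plus) follows a 60-minute room-temperature incubation, with wells lacking PGK as controls. Buffer: 100 mM TEA (pH 7.6), 5 mM MgCl2, 0.01% Tween-20. Coupling enzyme GAPDH (100 nM final) supplies unstable 1,3-BPG in-well.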
mIDH1 inhibitor – human IDH1 R132H inhibition | IDH1-R132H enzyme, NADPH consumption, diaphorase/resazurin fluorescence | O75874 | Potency, µM (series often up to 76.6 µM), usual class: inhibitors | AID 602179 | 390,000 compounds, 0.093% hits; also: nearly all actives have a fitted effect of over 65% in size
Target sequence (O75874 whole entry R132H, stated change not applied): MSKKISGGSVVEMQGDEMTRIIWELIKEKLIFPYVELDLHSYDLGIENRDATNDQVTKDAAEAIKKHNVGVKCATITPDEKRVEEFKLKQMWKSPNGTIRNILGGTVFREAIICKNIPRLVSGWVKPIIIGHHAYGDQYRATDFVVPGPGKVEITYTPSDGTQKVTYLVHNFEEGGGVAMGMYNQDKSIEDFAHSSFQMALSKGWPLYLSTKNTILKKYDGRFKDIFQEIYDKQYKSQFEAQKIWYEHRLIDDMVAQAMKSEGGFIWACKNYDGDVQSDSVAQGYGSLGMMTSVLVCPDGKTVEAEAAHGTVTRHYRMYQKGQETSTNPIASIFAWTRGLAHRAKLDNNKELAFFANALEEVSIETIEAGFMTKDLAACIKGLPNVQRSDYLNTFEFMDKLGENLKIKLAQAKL
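IDH1-R132H (0.5 ug/mL dispensed) in pH 7.5 Tris buffer was preincubated 30 min with compound, then given a substrate mix of 0.016 mM NADPH and 2 mM alpha-KG for 80 min at room temperature; remaining NADPH was read by diaphorase/resazurin fluorescence.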
Hits are given with their value; 0 = inactive; ? = inconclusive; - = no result shown; ! = repeats disagree. Unless noted, calls follow the shape of the dose curve; as a rule, active = well fitted curve in the direction sought with a large enough effect; inconclusive = small, poorly fitted or top-dose-only effect, or another doubt; inactive = no such curve, though single readings can be large; an effect the other way counts as inactive or inconclusive.

SMILES	Pin1 inh	GLS inhibitor	Tb PGK inh	mIDH1 inhibitor
COc1cc(N=c2ssnc2Cl)c(OC)cc1Cl	0	16µM!	0	46µM
NC(=O)C1CCN(c2ncc(-c3ccc(Br)cc3)s2)CC1	0	-	-	-
O=C(CCc1nnc2n(Cc3ccc(Cl)cc3)c(=O)c3ccccc3n12)N1CCN(c2ccccn2)CC1	0	11µM	0	0
O=S1(=O)N=C(Oc2ccc(Cl)cc2)c2ccccc21	0	-	-	-
CCN1CCN(C(c2cccnc2)c2c(NC(=O)c3ccco3)sc(C)c2C)CC1 (stereo not given)	0	0	0	0
CC(=O)Nc1sc2c(c1-c1ccccc1)CCNC2	0	-	-	-
CSc1ccccc1C(=O)Nc1ccccc1C(=O)NC(C)C	0	32µM	0	0
O=S(=O)(O)c1ccc2c(N=Nc3ccc(S(=O)(=O)O)c4ccccc34)c(O)c(S(=O)(=O)O)cc2c1	-	0	-	-
CC(C)C[C@@H](CN1CCC[C@@H]1CN1C(=O)C(=O)NC[C@@H]1Cc1ccccc1)N1C[C@H](Cc2ccccc2)N(CC2CCCCC2)C(=O)C1=O	-	0	-	-
O=C(CN1CCN(c2ccccc2O)CC1)NC(=O)NC1CCCC1	0	2.8µM	0	0
COc1ccc(-c2nc3c(C#N)c[nH]n3c2NC2CCCC2)c(OC)c1	0	13µM	0	0
CN(CC(=O)Nc1c(Cl)cccc1Cl)C(=O)c1ccccc1SCC(=O)N1CCCC1	0	15.8µM	0	0
CC1(C)Cc2c(sc3ncn4c(=S)[nH]nc4c23)CO1	0	12.6µM	0	0
COc1ccc(-c2nc3ccc(C4=C(C)CC(=O)NN4)cc3[nH]2)cc1	-	32µM	-	-
COc1ccc(N2C(=O)NC3CC2(C)Oc2ccc(Cl)cc23)cc1OC (stereo not given)	0	0	0	0
COc1ccc(C2=CC3=C(Br)C(=O)C(C)(OC(=O)c4ccc(Cl)nc4)C(=O)C3=CO2)cc1 (stereo not given)	?	0	?	0
CN1CCN(Cc2cc(COCc3ccccc3)c3cccnc3c2O)CC1	0	4µM	0	0
COC1=C(Nc2ccc(O)cc2)C(=O)c2ccccc2C1=O	0	7.9µM	0	0
CN(C)c1cccc(-c2ncc(F)c(N3CCC(C(N)=O)CC3)n2)c1	0	-	-	-
O=C1/C(=C\c2ccccc2)CN(C(=O)CCN2CCCCC2)C/C1=C/c1ccccc1	0	0	0	0
O=C1CC(C(=O)N2CCN(c3ccccc3)CC2)CN1Cc1ccccc1 (stereo not given)	0	0	0	0
Cc1cc(NS(=O)(=O)c2ccc(NC(=O)/C=C/c3ccc(C)o3)cc2)nc(C)n1	0	10µM	0	0
Cc1cccc(OC2=NS(=O)(=O)c3ccccc32)c1	0	-	-	-
Cc1cc(C)c(S(=O)(=O)c2ccccc2C)c(Cl)n1	0	12.6µM	0	0
Nc1ccc(N)c(C(=O)O)c1	?	5.6µM	?	0
SMILES	Pin1 inh	GLS inhibitor	Tb PGK inh	mIDH1 inhibitor
CC(CSC(=O)c1ccccc1)C(=O)N1CC(Sc2ccccc2)CC1C(=O)O (stereo not given)	-	0	-	-
CS(=O)(=O)c1ccc2c(c1)sc1nc(=O)c(/C=C3/C=CC(=O)C(O)=C3)c(N)n12	?	0	13µM	0
COc1ccc(CCN2C(=S)NC3CC2(C)Oc2ccc([N+](=O)[O-])cc23)cc1OC (stereo not given)	0	10µM	0	0
CC(C)(C)c1cc(-c2csc(Nc3ccccc3)[n+]2Cc2ccc(C(=O)O)cc2)cc(C(C)(C)C)c1O	-	0	0	37µM
O=C(/C=C/c1ccco1)Nc1cccc(C(=O)Nc2ccccc2C(=O)O)c1	?	?	32µM	0
CCOC1=C2[C@H](c3ccccc3)N(S(=O)(=O)c3ccc(C)cc3)C(C(C)(C)C)[C@H]2C(C#N)(C#N)C(C#N)(C#N)C1 (stereo not given in full)	-	2.2µM	-	-
O=C(CN1CCN(c2ccccc2F)CC1)NC(=O)NC1CCCCC1	0	0	0	0
Cc1c(/C=C2\NC(=O)NC2=O)c2ccccc2n1C	0	13µM	0	0
CCOC(=O)CN1C(=O)S/C(=C\c2ccc(-c3ccc(C(=O)O)c(Cl)c3)o2)C1=O	0	?	?	0
Cc1c(P(=S)(c2ccccc2)c2ccccc2)c2ccccc2n1C(=O)NCc1ccccc1	0	-	-	-
O=[N+]([O-])c1ccccc1C1Nc2cccc3cccc(c23)N1	?	8.9µM	0	0
COc1cccc(/C=C(/C#N)c2nc3ccccc3[nH]2)c1OC(C)C(=O)O (stereo not given)	0	13µM	-	0
O=C(NCc1ccccc1)n1cc(P(=S)(c2ccccc2)c2ccccc2)c2ccccc21	0	-	-	-
N#Cc1nc(Nc2cc(F)cc(F)c2)c2ncn(CCCN3CCCC3)c2n1	0	-	-	-
CCOc1ccc(-c2nc3c(C#N)c[nH]n3c2NC2CCCC2)cc1	0	14µM	0	0
Cc1ccc(O)c(Nc2nc(-c3ccccc3)nc3ccccc23)c1	0	0	0	0
CCN(CC)c1ccc(C(=C2C=CC(=[N+](CC)CC)C=C2)c2ccc(N(CC)CC)cc2)cc1	0	0	?	0
O=C(O)COc1ccc(C(=O)c2cccs2)c(Cl)c1Cl	-	0	-	-
O=c1c(CO)cc(CO)cc(CO)c1O	?	0	0	0
O=C(NC(=S)Nc1ccccc1N1CCCC1)c1ccc(-c2cccc([N+](=O)[O-])c2)o1	0	0	0	0
COc1ccc(NC(=O)C(c2ccc(OC)cc2)N(C)C(=O)CC2NC(=O)NC2=O)cc1 (stereo not given)	0	0	0	0
O=c1c2ccccc2nc2sc(Nc3cccc(Br)c3)nn12	0	-	-	-
COc1ccc(C2NC(=O)c3c(sc4c3CCN(C)C4)N2)cc1O (stereo not given)	0	0	-	-
O=C(O)C1Nc2c(Cl)cc(Cl)c(Cl)c2C2C=CCC12 (stereo not given)	-	?	?	0
CC(=O)C1=C(c2ccccc2)NC(=O)NC1c1ccc(O)c(O)c1 (stereo not given)	0	10µM	0	0
SMILES	Pin1 inh	GLS inhibitor	Tb PGK inh	mIDH1 inhibitor
c1ccc(Sc2ccccn2)cc1	0	0	0	0
CC(C)N1CCN(c2cccc(Nc3nn4c(=O)c5ccccc5nc4s3)c2)CC1	0	-	-	-
O=C(NCCCCc1ccccc1)C1CCN(c2nc(-c3ccc(Br)cc3)cs2)CC1	0	-	-	-
CC(=O)C1=C(c2ccccc2)NC(=O)NC1c1ccc2c(c1)OCO2 (stereo not given)	0	0	0	0
O=C(O)c1ccccc1N/N=C/c1c(Sc2nnnn2-c2ccccc2)nc2ccccn2c1=O	?	11µM	0	0
CS(=O)(=O)Nc1cccc(-c2cc(F)c(S(=O)(=O)N3CCN(S(=O)(=O)c4ccc5c(c4)OCCO5)CC3)cc2F)c1	0	-	-	-
COc1ccc(C2Nc3ccccc3C(=O)N2CCc2ccccc2)cc1COc1ccc(NC(C)=O)cc1 (stereo not given)	0	-	-	-
O=C1C=CC(=O)c2c(O)c(CO)c(CO)c(O)c21	-	3.5µM	8.9µM	0
Cc1cc(C)cc(NC(=O)Oc2ccccc2N2CCCCC2)c1	0	10µM	0	0
COc1ccc(C2Nc3ccccc3C(=O)N2Cc2ccccc2OC)cc1COc1ccc(NC(C)=O)cc1 (stereo not given)	0	-	-	-
